An excerpt weighted towards active compounds, which were near 0.44% of everything screened.
ERG Ets-DNA blk: inhibitors of human ERG Ets domain-DNA interaction; P11308; fluorescence polarization, His-ERG Ets domain / labelled DNA; Potency, µM (doses to about 76.9 µM), without a hit: at the highest dose FP activity, negative = inhibition, usual class: inhibitors; 0.028% of 370,000 active; AID 624246; active = well fitted inhibition curve with a large enough effect in the polarisation, with a control signal flat; inconclusive = small, poorly fitted or top-dose-only effect, or effect the other way, or a change in a side signal; inactive = no such curve, though single readings can be large or run the other way; the % refers to the polarisation;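 note: polarization taken with two DNA probes labelled with fluorescein and Texas red; % of control where 0% means no effect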
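His-tagged ERG Ets domain (1 uM in the protein solution; 300mM KCl, 50mM Tris-HCl, 1mM EDTA, 1mM DTT, pH 7.5) received compound, then a probe mix of 5 nM fluorescein-DNA and 100nM Texas-615-DNA. Fluorescence polarization was read for both dyes.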
Anesthetic bind: candidate novel general anesthetic via apoferritin binding. apoferritin/1-aminoanthracene competitive binding, fluorescence. Potency, µM (series often up to 77.5 µM), for inactives: at the top dose activity change, negative = displacement, usual class: inhibitors. 0.074% of 350,000 active. AID 485281; note: % is set by controls: 0 for no effect and ±100 for the full control effect; nearly all actives have a fitted effect of over 20% in size
Target sequence (P02791 2-175 limits assumed): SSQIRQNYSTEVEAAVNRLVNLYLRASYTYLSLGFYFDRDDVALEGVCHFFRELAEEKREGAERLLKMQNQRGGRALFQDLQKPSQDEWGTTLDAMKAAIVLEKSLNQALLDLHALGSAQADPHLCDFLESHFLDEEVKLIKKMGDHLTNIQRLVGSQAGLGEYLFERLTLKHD
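Horse-spleen apoferritin (10 uM) in 50% saturated 1-aminoanthracene in PBS was incubated 10 min at room temperature with compound. Fluorescence (ex 380, em 535 nm) was normalized to free and bound 1-AMA, with concentration-response fitted by a four-parameter Hill equation.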
TRb SRC2 PPI: disrupts binding of human TR beta to SRC2; Potency, µM (series often up to 106 µM), inactives show at the highest dose activity change, negative = inhibition, actives largely listed as inhibitors; 0.065% of 280,000 active; P10828; TRbeta-SRC2 peptide binding, fluorescence polarization; receptor liganded with 1 µM T3;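 note: plate controls were bound peptide for no effect and peptide without receptor for full effect; nearly all actives have a fitted effect of over 50% in size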
Target sequence (P10828 whole entry, looked up): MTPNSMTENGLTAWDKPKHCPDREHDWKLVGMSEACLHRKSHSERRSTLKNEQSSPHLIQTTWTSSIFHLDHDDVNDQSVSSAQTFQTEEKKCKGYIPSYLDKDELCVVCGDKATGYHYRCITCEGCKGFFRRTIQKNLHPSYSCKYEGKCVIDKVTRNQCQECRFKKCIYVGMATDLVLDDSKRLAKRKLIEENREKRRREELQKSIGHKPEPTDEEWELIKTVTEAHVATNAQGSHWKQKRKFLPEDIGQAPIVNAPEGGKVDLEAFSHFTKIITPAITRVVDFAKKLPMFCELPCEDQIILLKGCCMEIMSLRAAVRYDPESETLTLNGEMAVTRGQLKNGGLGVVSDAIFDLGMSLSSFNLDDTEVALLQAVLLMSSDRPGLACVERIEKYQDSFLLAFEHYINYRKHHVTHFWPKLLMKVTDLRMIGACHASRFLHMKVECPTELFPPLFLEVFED
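Fluorescence polarization of 20 nM Texas Red SRC2 peptide (20-aa NR interaction domain) bound to 0.6 uM human TRb ligand-binding domain, with 1 uM T3, after 5 hr at ambient temperature; inhibition seen as decreased polarization.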
TR SRC2 fluor cs: Texas Red fluorescence interference in TRb-SRC2 counter-screen | 0.29% of 280,000 active | Potency, µM (titrated, usually from 106 µM), without a hit: at the highest dose fluorescence change, negative = quenching | TRb/SRC2 Texas Red total fluorescence interference | AID 1479; active = well fitted curve in either direction with a large enough effect; inconclusive = small, poorly fitted or top-dose-only effect; note: % is set by controls: 0 for no effect and ±100 for the full control effect
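Human TRb ligand-binding domain at 0.6 uM with 20 nM Texas Red SRC2 peptide in Tris buffer containing 1 uM T3 and 5% DMSO, incubated with compound 5 h at ambient temperature. Total fluorescence (555/632 nm) calculated as parallel + 2 × perpendicular.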
RGS12 GoLoco inh: RGS12 GoLoco-Gai1 interaction inhibition; P63096; Gai1:RGS12 GoLoco peptide FP, rhodamine, 10 min; Potency, µM (series often up to 61.6 µM), without a hit: at the top dose activity, negative = inhibition, hits mostly inhibitors; 0.44% of 230,000 active; active = well fitted inhibition curve with a large enough effect, not every such curve was filed as active; inactive = no such curve, though single readings can be large or run the other way; note: % is set by controls: 0 for no effect and ±100 for the full control effect; nearly all actives have a fitted effect of over 30% in size
Starred values were filed as active, the others as inactive; ? = inconclusive; nt = no result given; ! = a repeat was not active; [ ] = dose if it differs, or a comment. Unless noted, calls come from the whole dose curve; as a rule, active = well fitted curve in the direction sought with a large enough effect; inconclusive = small, poorly fitted or top-dose-only effect, or another doubt; inactive = no such curve, though single readings can be large; an effect the other way counts as inactive or inconclusive. Potency is the fitted concentration of half-maximal effect.

SMILES | ERG Ets-DNA blk | Anesthetic bind | TRb SRC2 PPI | TR SRC2 fluor cs | RGS12 GoLoco inh
CCOC(=O)c1cc(CC)sc1NC(=O)COc1ccccc1C | 5% | 26% | ? | 1.6µM*[quencher] | nt
COc1ccc(S(=O)(=O)NCCSc2nnnn2-c2ccccc2)cc1OC | 2% | 42% | -8% | 8.9µM*[quencher] | nt
COc1ccc(F)cc1S(=O)(=O)Nc1cccc(-c2ccc(N3CCC(C)CC3)nn2)c1 | 10% | 39% | -20% | 6.3µM*[quencher] | nt
Cc1ccn2c(=O)c(C(=O)NC(C)c3ccccc3)c(O)nc2c1 (centres undefined) | -6% | -11% | -5% | 3% | nt
CCOc1cccc2sc(N(CCN(CC)CC)C(=O)c3ccco3)nc12 | 1% | 42% | -11% | 14µM*[quencher] | nt
CC[C@H]1O[C@]2(CC[C@@H]1C)C[C@@H]1C[C@@H](C/C=C(\C)C[C@@H](C)/C=C/C=C3CO[C@@H]4[C@H](O)C(C)=C[C@@H](C(=O)O1)[C@]34O)O2 | nt | nt | 3%[201 µM] | -6%[201 µM] | nt
CCOC(=O)[C@H](Cc1ccc(O)cc1)NC(=O)c1ccccc1 | nt | 3% | 0% | -3% | nt
O=C(O)CCCCn1cnc2c(=S)nc[nH]c21 | nt | nt | nt | nt | -11%[14.2 µM]
CN(C(=S)Nc1cccnc1)c1ccc(O)cc1 | -5% | 2% | 35µM* | -16% | -14%
COc1cc(CNCc2ccccn2)ccc1OCc1ccc(Cl)cc1Cl | 0% | 20µM* | -2% | -2% | -2%
S=C([S-])NCCNC(=S)[S-].[Zn+2] | nt | nt | ? | ? | 45%
CC(=O)Nc1ccc(-c2ccccc2)s1 | -9% | -7% | 5% | 2% | 18µM*
O=C(NCC(c1cccnc1)N1CCN(c2ccccc2F)CC1)OCc1ccccc1 (centres undefined) | 0% | -16% | -11% | -3% | 6%
COC(=O)N1CCN(/[N+]([O-])=N/Oc2ccc([N+](=O)[O-])cc2[N+](=O)[O-])CC1 | nt | -14% | 0% | -4% | nt
CCCCc1ccc(NC(=O)Nc2cc(C)nn2C)cc1 | 32µM* | -20% | nt | nt | nt
CCCCCCc1cc2cc(-c3nnc(-c4ccc(C)cc4)o3)c(=O)oc2cc1O | 4% | 60% | -18%[53 µM] | 2512µM*[quencher] | nt
c1cc2ccc3ccc4ccc5cccc6c(c1)c2c3c4c56 | nt | nt | -5%[201 µM] | 0%[201 µM] | nt
N#C/C(=C\c1ccc(-c2cccc(Cl)c2)o1)C(=O)Nc1cccc(C(F)(F)F)c1 | 2% | 11% | ? | 0.089µM*[quencher] | nt
CN(C)CCOCCN(C)C | nt | nt | -1%[201 µM] | -6%[201 µM] | nt
CCOC(=O)CC(O)(CC(=O)OCC)C(=O)OCC | nt | nt | -3%[201 µM] | 0%[201 µM] | nt
CCCOC(=O)N1CCN(/[N+]([O-])=N/Oc2ccc([N+](=O)[O-])cc2[N+](=O)[O-])CC1 | nt | -9% | -4% | -3% | nt
CCNc1ccc2noc3c2c1C(=O)c1ccccc1-3 | ? | ? | 14µM* | 45µM*[fluorescent] | 4µM*
COc1cccc(CS(=O)(=O)c2nnnn2-c2ccccc2)c1 | nt | nt | 10% | 1% | 5%
CC1N(C)c2cc(NC(=O)c3ccco3)ccc2C1(C)C (centres undefined) | ? | ? | ? | 45µM*[fluorescent] | 164%
c1ccc2c(c1)OCCOCCOCCOCCO2 | nt | -8% | -1% | 1% | nt
SMILES | ERG Ets-DNA blk | Anesthetic bind | TRb SRC2 PPI | TR SRC2 fluor cs | RGS12 GoLoco inh
C[N+]1(CC(=O)OCCCc2ccccc2)CCOCC1 | 11% | -2% | -10% | -7% | 13µM*
Cc1ccc2c(c1)-c1nc(-c3ccc(Cl)cc3)cc(-c3coc4ccccc4c3=O)c1CO2 | 0% | 42% | 0% | 10µM*[quencher] | nt
CCOC(=O)c1c(NC(=O)C2=C(C)NC(=S)NC2c2ccccc2C(F)(F)F)sc(C)c1C (centres undefined) | 35µM* | 0% | 10% | 13% | -41%
COc1ccc(C2=Nn3c(nnc3-c3ccccc3C)SC2)cc1 | nt | ? | -8% | -3% | nt
O=C(/C=C/c1ccc(O)c(O)c1)c1ccc(O[C@@H]2O[C@H](CO)[C@@H](O)[C@H](O)[C@H]2O)c(O)c1O | nt | -6% | 7% | -17% | nt
COc1cc(NC(=O)COC(=O)CNC(=O)c2ccc(C)cc2)c(C)cc1[N+](=O)[O-] | -6% | -9% | -25%[53 µM] | 10µM*[quencher] | -10%
CCc1ccc(S(=O)(=O)Nc2cc3c(cc2C)n(C)c(=O)c(=O)n3C)cc1 | -3% | 0% | 6% | -4% | nt
Cc1cc2c(cc1NS(=O)(=O)c1ccc(Br)cc1)n(C)c(=O)c(=O)n2C | 9% | -15% | -21% | 2239µM*[quencher] | nt
COc1ccc(NC(=O)c2c(NCc3ccc(C)o3)sc3c2CCCCC3)c(OC)c1 | 0% | -16% | -25% | 112µM*[quencher] | nt
COc1ccccc1CNC(=O)c1nn(C)c2c1CS(=O)(=O)c1ccccc1-2 | -7% | -5% | nt | nt | nt
COc1ccc2ccc3c(c2c1)N=CC1(O3)N(C)c2ccccc2C1(C)C (centres undefined) | nt | 0% | 28µM* | ? | -20%
CCOCC(=O)Nc1cccc(-c2nc3cccnc3s2)c1C | -1% | -5% | -5% | -3% | 4%
O=C(Nc1cccc(Br)c1)N1CCC(CN2CCCCC2)CC1 | -4% | -4% | -2% | 3% | nt
COc1cc2c(c(OC)c1OC)-c1c(cc(OC)c(OC)c1OC)CC(C)C(C)C2 (centres undefined) | nt | -21% | 1% | -1% | nt
O=C(Nc1ccc(Br)cc1)N1CCC(CN2CCCC2)CC1 | 4% | 45% | ? | 45µM*[quencher] | nt
O=C(COC(=O)CC12CC3CC(CC(C3)C1)C2)Nc1ncc(Cl)cc1Cl | 6% | 20µM* | -2% | -4% | 11%
CCCCCSc1nc2sc3c(c2c(=O)n1-c1ccccc1)CCN(C(C)=O)C3 | 6% | -16% | -28%[53 µM] | 0.018µM*[quencher] | nt
CCCNC[C@H](O)COc1ccccc1C(=O)CCc1ccccc1 | nt | -3%[29.3 µM] | -3% | -6% | 10%
CCc1ccc(S(=O)(=O)/N=C2/C=C(Sc3ncn[nH]3)C(=O)c3ccccc32)cc1 | -6% | -2% | 20µM* | -21% | -26%
CCN1c2ccccc2N(C)C1(C)c1ccccc1 (centres undefined) | -25% | -6% | ? | 45µM*[fluorescent] | 8.9µM*
C[n+]1cc(-c2ccccc2)n2c1CCCCC2 | 6% | -7% | -4% | -1% | 4.5µM*
COc1ccc2c(c1)Cc1sc(NC(=O)c3ccccc3)nc1-2 | 7% | -9% | 3% | -1% | 4%
O=C(CS(=O)(=O)c1cccc2nsnc12)NCc1ccccc1 | -1% | -3% | 1% | 3% | nt
CCOc1ccc(NC(=O)N2CCC(CN3CCCCCC3)CC2)cc1 | 1% | 3% | -29% | 126µM*[quencher] | nt
CCCc1n(CC(O)COC2CCCCC2)c2ccccc2[n+]1C (centres undefined) | 1% | -16% | 6% | 0% | 7%
COc1ccc2c(c1)CCc1c(C(=O)Nc3c(C)nn(Cc4c(Cl)cccc4Cl)c3C)noc1-2 | 4% | -9% | -8% | 0.079µM*[quencher] | nt
Cc1[nH]c2ccccc2c1C(=O)CCl | -4% | -5% | 4%[53 µM] | -2%[53 µM] | 33%
